These results are taken from the supplement of paper PMC12669797.

In one assay the test system is ES2. Description: cell viability relative to DMSO control (MTS) (fraction of DMSO control); higher = more viable cells / less growth inhibition. To be noted: 10 µM; 48 h. An outline of the steps: (§1)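 A 367-compound […] library was tested at a final concentration of 10 µM on TOV-21G and ES2 clear cell carcinoma cells (5000 cells per well, 96-well plates, pre-grown 24 h), with control wells receiving vehicle only. Following 48 h of exposure, CellTiter 96 AQueous One Solution was used as the manufacturer directs. This MTS assay gives cell viability as a fraction of the vehicle control.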

A further assay relates to TOV-21G. Described as above. To be noted: 10 µM; 48 h. Summed up: as §1

Structures can show the parent of a compound that is named as a salt. ± gives the standard deviation of the averaged measurements.

As for `COc1cccc2c1C(=O)c1c(O)c3c(c(O)c1C2=O)C[C@@](O)(C(C)=O)C[C@@H]3O[C@H]1C[C@H](N)[C@H](O)[C@H](C)O1` [Daunorubicin, HCl], the cell viability turned out to be 0.435 with ES2 and 0.527 in the assay on TOV-21G.
As for `O=C1C(SCCO)=C(SCCO)C(=O)c2ccccc21`, the cell viability in the assay with ES2 came out at 0.962; in the assay with TOV-21G, 0.861.
The like results for `CNCCCN1c2ccccc2CCc2ccccc21` [desipramine hydrochloride] were, in that order, 0.954 and 0.745.
Taken in the same sequence, the figures for `CCn1cc(C(=O)O)c(=O)c2ccc(C)nc21` [Nalidixic acid] were 0.981 and 1.12.
The like results for `CC(=O)O[C@H]1C(=O)[C@@]2(C)[C@H]([C@H](OC(=O)c3ccccc3)[C@]3(O)C[C@H](OC(=O)[C@H](O)[C@@H](NC(=O)c4ccccc4)c4ccccc4)C(C)=C1C3(C)C)[C@]1(OC(C)=O)CO[C@@H]1C[C@@H]2O` [Paclitaxel] were, in that order, 0.467 and 1.25.
With `NC(=O)c1ccc2nc(-c3ccc(Oc4ccc(Cl)cc4)cc3)[nH]c2c1` [Chk2 inhibitor II], the cell viability with ES2 amounted to 1.23; in the assay on TOV-21G, 1.1.
Taken in the same sequence, the figures for `O=C1NC(=O)c2c1c1c3ccccc3[nH]c1n1cncc21` [isogranulatimide] were 1.12 and 1.47.
Taken in the same sequence, the figures for `Cc1c(C)c2c(c(C)c1O)CCC(C)(COc1ccc(CC3SC(=O)NC3=O)cc1)O2` (stereo unspecified) [Troglitazone] were 0.835 and 1.26.
Taken in the same sequence, the figures for `CO[C@H]1C[C@@H]2CC[C@@H](C)[C@@](O)(O2)C(=O)C(=O)N2CCCC[C@H]2C(=O)O[C@H]([C@H](C)C[C@@H]2CC[C@@H](OC(=O)C(C)(CO)CO)[C@H](OC)C2)CC(=O)[C@H](C)/C=C(\C)[C@@H](O)[C@@H](OC)C(=O)[C@H](C)C[C@H](C)/C=C/C=C/C=C/1C` [temsirolimus] were 0.824 and 0.516.
With `COc1ccc(Cl)cc1C(=O)NCCc1ccc(S(=O)(=O)NC(=O)NC2CCCCC2)cc1` [Glibenclamide], the cell viability in the assay on ES2 is 0.829; in the assay on TOV-21G, 0.958.
The like results for `CC(C)n1nc(-c2cc3cc(O)ccc3[nH]2)c2c(N)ncnc21` [Torkinib] were, in that order, 0.417 and 0.38.
The like results for `O=c1c2ccccc2[nH]c(=S)n1CCN1CCC(=C(c2ccc(F)cc2)c2ccc(F)cc2)CC1` [Diacylglycerol kinase inhibitor II] were, in that order, 1.09 and 1.13.
Turning to `Cn1cnc2c(NCc3ccccc3)nc(NCCO)nc21` [Olomoucine], the cell viability in the assay with ES2 was 1.25 ± 0.25; in the assay with TOV-21G, 1.27 ± 0.17.
The like results for `O=C(c1cc(Cc2n[nH]c(=O)c3ccccc23)ccc1F)N1CCN(C(=O)C2CC2)CC1` [Olaparib] were, in that order, 0.77 and 0.888.
The like results for `O=C(Nc1cccc(Nc2nccc(Nc3cccc(C(F)(F)F)c3)n2)c1)C1CC1` [Aurora kinase inhibitor III] were, in that order, 0.94 and 0.573.
For the compound `Cc1[nH]c(/C=C2\C(=O)Nc3ccc(S(=O)(=O)N(C)c4cccc(Cl)c4)cc32)c(C)c1C(=O)N1CCN(C)CC1`, the cell viability in the assay with ES2 is 0.402; in the assay with TOV-21G, 0.639.
With `C#Cc1cccc(Nc2ncnc3cc(OCCOC)c(OCCOC)cc23)c1` [erlotinib], the cell viability in the assay on ES2 was found to be 0.7; with TOV-21G it was 0.487.
Taken in the same sequence, the figures for `C/C=C/C=C\C=C/C(O)C(C)C(CCC(C)C1OC(=O)C=CC1C)OP(=O)(O)O` (stereo unspecified) [Cytostatin] were 0.34 and 0.344.
Take `CC1=Nc2ccc(Cl)cc2S(=O)(=O)N1` [Diazoxide]: the cell viability in the assay with ES2 stood at 0.816; in the assay with TOV-21G it was 0.996.
The like results for `CO[C@H]1C[C@@H]2CC[C@@H](C)[C@@](O)(O2)C(=O)C(=O)N2CCCC[C@H]2C(=O)O[C@H]([C@H](C)C[C@@H]2CC[C@@H](O)[C@H](OC)C2)CC(=O)[C@H](C)/C=C(\C)[C@@H](O)[C@@H](OC)C(=O)[C@H](C)C[C@H](C)/C=C/C=C/C=C/1C` [Rapamycin] were, in that order, 0.854 and 0.576.
Taken in the same sequence, the figures for `COc1ccc(OC)c2c(=S)c3ccccc3[nH]c12` were 1.35 and 1.14.
As to `Cc1cnc(-c2cnc(NCCNc3ccc(C#N)cn3)nc2-c2ccc(Cl)cc2Cl)[nH]1`, the figures for the cell viability in the assay on ES2 and in the assay on TOV-21G were 1.05 and 0.888, respectively.
The like results for `CCN(CC)CCNC(=O)c1c(C)[nH]c(/C=C2\C(=O)Nc3ccc(Cl)cc32)c1C` were, in that order, 0.254 and 0.222.
The like results for `CC(Cc1ccc(O)c(O)c1)C(C)Cc1ccc(O)c(O)c1` (stereo unspecified) [Nordihydroguaiaretic acid (NDGA)] were, in that order, 1 and 0.865.
The like results for `O=C(Nc1cccc(NC(=O)c2cccc(O)c2O)c1)c1cccc(O)c1O` were, in that order, 0.614 and 0.302.
With `COc1cc2nc(N3CCCN(C)CC3)nc(NC3CCN(Cc4ccccc4)CC3)c2cc1OC`, the cell viability in the assay on ES2 stood at 0.42; in the assay on TOV-21G it was 0.454.
The like results for `COC(=O)Nc1nc2cc(C(=O)c3cccs3)ccc2[nH]1` [Nocodazole] were, in that order, 0.451 and 0.464.
The like results for `O=C1Nc2ccc(I)cc2/C1=C\c1cc(Br)c(O)c(Br)c1` [RAF1 kinase inhibitor I] were, in that order, 1.1 and 1.03.
The like results for `CC(=O)N[C@@H](CSC(=O)[C@]1([C@@H](O)C(C)C)NC(=O)[C@H](C)[C@@H]1O)C(=O)O` [Lactacystin] were, in that order, 0.637 and 0.482.
With `O=c1oc2c(O)c(O)cc3c(=O)oc4c(O)c(O)cc1c4c23` [Ellagic acid], the cell viability with ES2 amounted to 0.827; with TOV-21G it was 0.935.
The like results for `CCCOc1ccccc1-c1nc2[nH]nnc2c(=O)[nH]1` [Zaprinast] were, in that order, 0.909 and 1.03.
With `O=C(Nc1ccc([N+](=O)[O-])cc1O)Nc1ccccc1Br`, the cell viability in the assay on ES2 came out at 0.469; in the assay with TOV-21G, 0.605.
The like results for `CNC(=O)[C@H](Cc1c[nH]c2ccccc12)NC(=O)[C@@H](CC(=O)NO)CC(C)C` were, in that order, 1.02 and 0.959.
